A selection: hits, their analogues and other compounds. The true share with any hit is near 6.6%.
GDH-TPI inh: GDH-TPI coupling enzyme inhibitors, primary screen, artefact control for M. tuberculosis FBA inhibitor project, biochemical, absorbance, full deck; GDH-TPI coupled enzyme counterscreen, NADH absorbance; inhibition, % at 4.8 µM; 360,000 tested, 1.2% active; in the data active means inhibition above about 30%;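 further: 0% = DMSO wells and 100% = wells lacking the enzyme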
FBA Mtb inh: Mtb FBA enzyme inhibitors, primary screen, biochemical, fluorescence, strain H37Rv; Fructose-bisphosphate aldolase (Mycobacterium tuberculosis (strain ATCC 25618 / H37Rv)), …; purified M. tuberculosis FBA, fluorescence read-out; 360,000 tested, 2.3% active; inhibition, % at 1 µM; AID 588726, 2011; in the data active means inhibition above about 27%;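 further: 0% = vehicle and 100% = reference inhibitor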
BoNT F protease: BoNT/F light chain protease inhibitors, primary screen, biochemical, flow cytometry, MLPCN library; inhibition, % at 10 µM; 360,000 tested, 0.22% active; Multiplex microsphere protease cleavage assay; AID 588497, 2011; in the data active means inhibition above about 35%, passing the limit was not always enough; inconclusive means no clear call, values can overlap the other calls; further: plate controls were buffer without enzyme for full effect and enzyme alone for no effect
BoNT A protease: BoNT/A light chain protease inhibitors, primary screen, biochemical, flow cytometry, MLPCN library. 360,000 tested, 0.17% active. multiplex microsphere protease substrate cleavage. inhibition, % at 10 µM. Botulinum neurotoxin type A light chain protease (Clostridium botulinum A str. ATCC 3502); further: plate controls were buffer without enzyme for full effect and enzyme alone for no effect
Anthrax LF inh2: Bacillus anthracis LF protease inhibitors, primary screen, biochemical, multiplex microsphere, MLPCN library. multiplex microsphere protease cleavage assay. AID 588501, 2011. Lethal factor (Bacillus anthracis), P15917. 360,000 tested, 0.12% active. inhibition, % at 10 µM; further: plate controls were buffer without enzyme for full effect and enzyme alone for no effect
Target sequence (P15917 whole entry, looked up): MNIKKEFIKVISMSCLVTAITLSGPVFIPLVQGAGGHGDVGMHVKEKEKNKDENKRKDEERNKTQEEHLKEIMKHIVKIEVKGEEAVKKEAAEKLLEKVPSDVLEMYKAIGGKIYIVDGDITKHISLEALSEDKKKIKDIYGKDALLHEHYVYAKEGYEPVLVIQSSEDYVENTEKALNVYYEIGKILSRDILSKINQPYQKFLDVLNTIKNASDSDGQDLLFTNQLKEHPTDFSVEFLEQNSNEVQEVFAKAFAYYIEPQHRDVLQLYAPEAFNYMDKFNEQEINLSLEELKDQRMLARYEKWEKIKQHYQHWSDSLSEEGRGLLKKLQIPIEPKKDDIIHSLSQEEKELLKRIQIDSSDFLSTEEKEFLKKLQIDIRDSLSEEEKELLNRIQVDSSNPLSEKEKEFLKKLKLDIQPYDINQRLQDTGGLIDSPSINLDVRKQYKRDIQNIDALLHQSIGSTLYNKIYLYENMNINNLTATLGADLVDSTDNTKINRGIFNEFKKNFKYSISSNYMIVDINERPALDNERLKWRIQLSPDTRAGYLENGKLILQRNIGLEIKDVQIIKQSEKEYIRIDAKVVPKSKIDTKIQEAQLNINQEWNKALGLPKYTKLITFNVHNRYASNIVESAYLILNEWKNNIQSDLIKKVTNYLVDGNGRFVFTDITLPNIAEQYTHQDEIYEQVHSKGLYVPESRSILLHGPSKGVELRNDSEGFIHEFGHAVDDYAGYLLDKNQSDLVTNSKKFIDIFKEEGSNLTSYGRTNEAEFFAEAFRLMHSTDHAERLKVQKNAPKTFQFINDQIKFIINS
Bead autofluor: compound fluorescence in toxin protease inhibitor counterscreen. 360,000 tested, 3.1% active. fluorescence intensity (concentration not given with the values). compound autofluorescence counterscreen, microsphere flow cytometry; hits give high values; in the data active means fluorescence intensity above about 16000; inconclusive means no clear call, values can overlap the other calls
* hit, by the source's call; ? = inconclusive; nt = no result shown; + = active, no number. Unless noted, no stated cut-off is given here; in the data, active means inhibition above about 30%; inconclusive means no clear call, values can overlap the other calls; inactive means below that.

SMILES	GDH-TPI inh	FBA Mtb inh	BoNT F protease	BoNT A protease	Anthrax LF inh2	Bead autofluor
NC(=O)c1ccsc1NC(=O)CSc1nnc(NC2CC2)s1	-10.5	-0.6	2.1	0.1	0.8	3693
COc1ccc(NC(=O)c2ccc(S(=O)(=O)N3CCOCC3)cc2)c(OC)c1	-7.7	4.0	-6.3	-3.3	-2.4	24065*
Cc1ccsc1-c1nc(CN2CCCC2c2ccc(F)cc2)c(C)o1 (configuration not stated)	0.9	-2.3	1.6	0.3	-2.2	6291
CCn1cc(C(=O)NCC(OC)OC)c(=O)c2cc(S(=O)(=O)N3CCC(C)CC3)ccc21	7.1	0.7	3.1	0.5	-2.4	5602
O=C(Nc1ccccc1Cl)c1cc(=O)c2ccccc2o1	0.5	2.6	?	-2.6	-1.7	4437
COc1ccc(CNC(=O)CCNS(=O)(=O)c2ccc(C)cc2)cc1	-3.7	-1.7	-19.1	0.0	-2.8	4607
C=CCN=C(NC#N)SCc1ccccc1	13.7	1.9	-3.9	-0.2	0.4	2407
CC(C)Oc1ccc(C(=O)NCC(=O)O)cc1	1.4	-1.5	-4.6	1.4	-0.1	4728
Cc1cc(OCc2cn(CC(=O)c3ccc(O)cc3)nn2)ccc1[N+](=O)[O-]	40.6*	-0.4	-6.2	-0.2	-7.8	2993
CC(=O)Nc1ccc(C=NNc2ccc(S(=O)(=O)Nc3ccccc3C(=O)O)cc2[N+](=O)[O-])cc1	48.5*	-2.0	0.5	-0.1	-7.1	2966
COc1ccc(-n2nc(N)c3c(=O)oc(N(C)C)nc32)cc1	5.7	-0.8	-1.6	0.1	-2.8	16554*
Cc1ccn2cc(-c3ccc(NC(=O)c4ccco4)cc3)nc2c1	33.1*	0.0	-5.3	-0.5	-2.1	2456
c1cnn(-c2cncc(-n3cccn3)n2)c1	31.7*	15.6	-5.4	-0.2	5.1	3789
CCN(CC)c1ccc(C(=O)O)cc1	0.0	0.0	2.2	-0.4	1.1	2906
Cc1cc2c(c(=O)n1Cc1cccnc1)C(c1ccccc1)C(C#N)=C(N)O2 (configuration not stated)	-8.2	-0.1	-10.5	0.6	-10.5	3096
Cc1ccc(C(=O)Nc2c(C)n(C)n(-c3ccccc3)c2=O)cc1	-1.6	1.4	-1.2	-0.7	0.8	4059
COc1cc(/C=C2/SC(=S)N(CC(=O)Nc3nc4ccccc4s3)C2=O)cc(OC)c1OC	15.1	3.1	33.5	40.1*	42.2*	5455
CCOCCCNC(=O)C(NC(=O)c1ccccn1)c1ccc(C)cc1 (configuration not stated)	2.9	3.9	10.9	1.2	-0.5	4057
CCCn1c(=O)[nH]c(=O)c2c1nc(-c1ccc(C#N)cc1)n2CCOC	-2.3	+	9.7	2.3	5.5	5395
O=C(Nc1c(Cl)cccc1Cl)c1cc(=O)n(Cc2ccccc2)c(=O)[nH]1	8.9	-2.5	-0.6	?	1.7	21337*
O=c1oc2c(CN3CCOCC3)c(O)c(Cl)cc2c2c1CCCC2	18.8	+	0.0	-0.1	1.2	2512
COc1ccc(-c2nc(C#N)c(N3CCC(C)CC3)o2)cc1	3.8	114.6*	7.7	-0.8	-9.9	3526
CCCCn1c(SCC(=O)N2CC(C)CC(C)C2)nc2cc(S(N)(=O)=O)ccc21 (configuration not stated)	-9.5	0.5	1.8	0.1	-2.4	11266
CN(C)/C=C/c1c([N+](=O)[O-])c2ccc(O)cc2n1-c1ccccc1	14.1	2.5	-27.4	-2.0	-18.0	3288
O=c1c2ccccc2sn1-c1cc(S(=O)(=O)N2CCOCC2)ccc1N1CCCC1	3.9	-2.0	2.7	?	-8.3	20573*
SMILES	GDH-TPI inh	FBA Mtb inh	BoNT F protease	BoNT A protease	Anthrax LF inh2	Bead autofluor
CC1(NC(=O)COc2ccccc2-c2ccccc2)CCS(=O)(=O)C1 (configuration not stated)	1.9	-1.3	-3.6	-0.4	-5.1	16681*
Cc1ccc(/C=C2/NC(=O)N(Cc3ccccc3)C2=O)o1	7.9	-3.1	-4.0	2.0	-0.9	2566
COc1ccc(-c2ccc3oc(-c4ccc(OC)cc4)c(C#CC4(O)CCCCC4)c3c2)cc1	43.5*	13.6	4.7	0.5	-2.8	3274
Cc1snc(SCC(=O)c2ccc(Cl)cc2)c1C#N	7.6	-0.8	-1.9	?	1.1	22846*
Cc1nnc(NC(=O)C2CCN(c3cnccn3)CC2)s1	10.3	0.6	0.5	0.2	-1.5	22414*
CCn1c(SCC(N)=O)nc2sc3c(c2c1=O)CCN(C)C3	27.6	13.9	nt	nt	nt	nt
CS(=O)(=O)NCCSCc1ccccc1	-2.9	1.8	-6.3	-0.2	-1.3	4466
Cc1nc2ccc(S(=O)(=O)Nc3cccc(-c4nc5cccnc5s4)c3)cc2s1	14.8	18.7	-4.6	-0.7	0.8	4381
Clc1ccc(CNc2ccc(CNc3ncn[nH]3)cc2)cc1	5.6	0.5	-4.7	-0.5	-1.2	9836
O=C(O)C1OCC2(CO1)COC(C(=O)O)OC2 (configuration not stated)	7.0	2.6	0.7	-0.6	-3.8	3952
CC(C)(C)NC(=O)C[C@H]1C[C@H](C(=O)N2CCCCC2)[C@@]2(C)c3[nH]c4cc(-c5ccco5)ccc4c3CCN2C1=O	3.3	20.6	-0.4	-0.3	-0.6	3520
Cc1cccc(C(=O)NNS(=O)(=O)c2ccc(F)cc2)c1	7.6	-1.7	?	0.7	-16.9	4100
Cc1cc(CCNC=O)c(C)c2c1oc1ccccc12	-6.9	2.1	-9.8	0.3	2.1	3761
COC(=O)c1nc2nc(-c3cccs3)cc(C(F)(F)F)n2n1	18.2	+	-3.2	1.0	-1.5	2058
CCn1cc(C(=O)OCC(=O)Nc2c(C)n(C)n(-c3ccccc3)c2=O)c(=O)c2ccc(C)nc21	11.5	1.3	1.9	0.0	-0.9	23317*
CCOC(=O)N1CCN(C(=O)CN(Cc2ccc(Cl)cc2)S(=O)(=O)c2ccc(C)cc2)CC1	4.2	3.3	-5.7	-4.3	-1.7	24719*
Cc1ccc2nsnc2c1S(=O)(=O)NCc1cccnc1	-5.8	-0.6	-2.9	-0.7	-1.7	22869*
COc1cc(CN2CCC(C(=O)N3CCC(C)CC3)CC2)cc(Br)c1O	0.5	0.6	6.5	-1.0	3.6	10990
CCOC(=O)C1=C(CSc2nc(CC)c(C)cc2C#N)OC(N)=C(C#N)C1c1ccccc1 (configuration not stated)	13.6	5.3	2.7	1.7	-1.8	2260
Cc1c(C)c2c(OCC(=O)N3CCC(C(=O)O)CC3)cc3c(c2oc1=O)CCC(C)(C)O3	36.3*	+	-5.7	-0.5	-0.1	5536
Nc1nc(NCc2ccc(Cl)cc2)nc(NCCO)c1[N+](=O)[O-]	37.5*	-1.7	-1.0	-0.4	-8.9	6106
